Measurements reported in PubChem BioAssay.
The source made the active and inactive calls.

Columns and labels:
[1] = binders of probe aFSTL3 on microarray, primary screen, stem cell growth factor project, biochemical, small-molecule microarray, fluorescence 635/667 (AID 1064); details: higher = more signal;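 note: measures binding of the biotinylated anti-FSTL3 antibody to printed compounds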
[2] = binders from COS7 lysate, DM2A8 probe, primary screen, torsin A project, cell lysate, small-molecule microarray, fluorescence 635/667 (AID 1065); details: higher = more signal, COS7 lysate expressing mutant human TOR1A
[3] = binders of probe aFGF2 on microarray, primary screen, stem cell growth factor project, biochemical, small-molecule microarray, fluorescence 635/667 (AID 1067); details: higher = more signal;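 note: measures binding of biotinylated aFGF2 protein to printed compounds on slides; z-score merges feature fluorescence and signal-to-noise across triplicate slides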
[4] = binders of probe aFGF10 on microarray, primary screen, stem cell growth factor project, biochemical, small-molecule microarray, fluorescence 635/667 (AID 1071); details: higher = more signal;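 note: score merges 667 nm spot intensity and signal to noise from triplicate slides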
[5] = target: Neurogenic locus notch homolog protein 2 (Homo sapiens) (UniProt Q04721); assay: Notch2 binders on small-molecule microarrays, primary screen, biochemical, small-molecule microarray, 635 nm fluorescence, stem cell growth factors (AID 1073); details: Notch2 binding, higher = more signal
[6] = target: Pro-neuregulin-1, membrane-bound isoform (Homo sapiens) (UniProt Q02297); assay: NRG1 binders on small-molecule microarrays, primary screen, psychiatric disease protein project, biochemical, small-molecule microarray, fluorescence 635/667 (AID 1075); details: NRG1 binding, 635 nm fluorescence, higher = more signal;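 note: score combines 667 nm spot fluorescence with signal to noise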
[7] = system: Neuregulin-1 EGF-like domain; assay: binders of neuregulin-1 EGF-like domain, primary screen, biochemical, small-molecule microarray, 635 nm fluorescence (AID 1081); details: small-molecule microarray binding, higher = more signal;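 note: binding of the protein to compounds printed on small-molecule microarray slides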
[8] = FRG1 promoter luciferase signal modulators, primary screen, FRG1 inhibition for FSHD, cell-based, C2C12 myotubes, firefly/Renilla luciferase, luminescence (AID 1084); details: higher = more signal, called active from +8 up or from −8 down
[9] = binders of probe aFST on microarray, primary screen, stem cell growth factor project, biochemical, small-molecule microarray, fluorescence 635/667 (AID 1086); details: higher = more signal;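 note: score merges 667 nm fluorescence with signal-to-noise of each printed compound spot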
[10] = binders of probe aHhip on microarray, primary screen, stem cell growth factor project, biochemical, small-molecule microarray, fluorescence 635/667 (AID 1087); details: higher = more signal;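 note: score merges spot fluorescence at 667nm with spot signal to noise ratio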

Chain of Pro-neuregulin-1, membrane-bound isoform (Homo sapiens) (Q02297 whole entry, looked up, the tested form may be a part, canonical isoform): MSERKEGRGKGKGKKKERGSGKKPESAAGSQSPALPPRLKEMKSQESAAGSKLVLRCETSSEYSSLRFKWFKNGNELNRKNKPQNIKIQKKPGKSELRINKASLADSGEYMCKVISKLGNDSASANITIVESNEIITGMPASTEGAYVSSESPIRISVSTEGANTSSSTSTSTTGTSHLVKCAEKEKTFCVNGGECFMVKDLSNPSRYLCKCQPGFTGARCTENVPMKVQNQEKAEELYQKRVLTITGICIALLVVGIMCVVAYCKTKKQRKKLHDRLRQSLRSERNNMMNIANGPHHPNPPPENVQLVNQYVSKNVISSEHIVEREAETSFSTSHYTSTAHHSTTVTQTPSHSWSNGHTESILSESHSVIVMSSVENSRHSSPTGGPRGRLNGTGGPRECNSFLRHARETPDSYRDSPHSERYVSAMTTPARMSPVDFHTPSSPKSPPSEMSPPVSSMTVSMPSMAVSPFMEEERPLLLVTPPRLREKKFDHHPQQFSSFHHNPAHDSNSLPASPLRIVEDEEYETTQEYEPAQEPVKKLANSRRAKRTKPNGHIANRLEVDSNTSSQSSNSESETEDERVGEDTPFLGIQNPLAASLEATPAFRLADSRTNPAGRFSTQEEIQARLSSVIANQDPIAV
Chain of Neurogenic locus notch homolog protein 2 (Homo sapiens) (Q04721 whole entry, looked up, canonical isoform): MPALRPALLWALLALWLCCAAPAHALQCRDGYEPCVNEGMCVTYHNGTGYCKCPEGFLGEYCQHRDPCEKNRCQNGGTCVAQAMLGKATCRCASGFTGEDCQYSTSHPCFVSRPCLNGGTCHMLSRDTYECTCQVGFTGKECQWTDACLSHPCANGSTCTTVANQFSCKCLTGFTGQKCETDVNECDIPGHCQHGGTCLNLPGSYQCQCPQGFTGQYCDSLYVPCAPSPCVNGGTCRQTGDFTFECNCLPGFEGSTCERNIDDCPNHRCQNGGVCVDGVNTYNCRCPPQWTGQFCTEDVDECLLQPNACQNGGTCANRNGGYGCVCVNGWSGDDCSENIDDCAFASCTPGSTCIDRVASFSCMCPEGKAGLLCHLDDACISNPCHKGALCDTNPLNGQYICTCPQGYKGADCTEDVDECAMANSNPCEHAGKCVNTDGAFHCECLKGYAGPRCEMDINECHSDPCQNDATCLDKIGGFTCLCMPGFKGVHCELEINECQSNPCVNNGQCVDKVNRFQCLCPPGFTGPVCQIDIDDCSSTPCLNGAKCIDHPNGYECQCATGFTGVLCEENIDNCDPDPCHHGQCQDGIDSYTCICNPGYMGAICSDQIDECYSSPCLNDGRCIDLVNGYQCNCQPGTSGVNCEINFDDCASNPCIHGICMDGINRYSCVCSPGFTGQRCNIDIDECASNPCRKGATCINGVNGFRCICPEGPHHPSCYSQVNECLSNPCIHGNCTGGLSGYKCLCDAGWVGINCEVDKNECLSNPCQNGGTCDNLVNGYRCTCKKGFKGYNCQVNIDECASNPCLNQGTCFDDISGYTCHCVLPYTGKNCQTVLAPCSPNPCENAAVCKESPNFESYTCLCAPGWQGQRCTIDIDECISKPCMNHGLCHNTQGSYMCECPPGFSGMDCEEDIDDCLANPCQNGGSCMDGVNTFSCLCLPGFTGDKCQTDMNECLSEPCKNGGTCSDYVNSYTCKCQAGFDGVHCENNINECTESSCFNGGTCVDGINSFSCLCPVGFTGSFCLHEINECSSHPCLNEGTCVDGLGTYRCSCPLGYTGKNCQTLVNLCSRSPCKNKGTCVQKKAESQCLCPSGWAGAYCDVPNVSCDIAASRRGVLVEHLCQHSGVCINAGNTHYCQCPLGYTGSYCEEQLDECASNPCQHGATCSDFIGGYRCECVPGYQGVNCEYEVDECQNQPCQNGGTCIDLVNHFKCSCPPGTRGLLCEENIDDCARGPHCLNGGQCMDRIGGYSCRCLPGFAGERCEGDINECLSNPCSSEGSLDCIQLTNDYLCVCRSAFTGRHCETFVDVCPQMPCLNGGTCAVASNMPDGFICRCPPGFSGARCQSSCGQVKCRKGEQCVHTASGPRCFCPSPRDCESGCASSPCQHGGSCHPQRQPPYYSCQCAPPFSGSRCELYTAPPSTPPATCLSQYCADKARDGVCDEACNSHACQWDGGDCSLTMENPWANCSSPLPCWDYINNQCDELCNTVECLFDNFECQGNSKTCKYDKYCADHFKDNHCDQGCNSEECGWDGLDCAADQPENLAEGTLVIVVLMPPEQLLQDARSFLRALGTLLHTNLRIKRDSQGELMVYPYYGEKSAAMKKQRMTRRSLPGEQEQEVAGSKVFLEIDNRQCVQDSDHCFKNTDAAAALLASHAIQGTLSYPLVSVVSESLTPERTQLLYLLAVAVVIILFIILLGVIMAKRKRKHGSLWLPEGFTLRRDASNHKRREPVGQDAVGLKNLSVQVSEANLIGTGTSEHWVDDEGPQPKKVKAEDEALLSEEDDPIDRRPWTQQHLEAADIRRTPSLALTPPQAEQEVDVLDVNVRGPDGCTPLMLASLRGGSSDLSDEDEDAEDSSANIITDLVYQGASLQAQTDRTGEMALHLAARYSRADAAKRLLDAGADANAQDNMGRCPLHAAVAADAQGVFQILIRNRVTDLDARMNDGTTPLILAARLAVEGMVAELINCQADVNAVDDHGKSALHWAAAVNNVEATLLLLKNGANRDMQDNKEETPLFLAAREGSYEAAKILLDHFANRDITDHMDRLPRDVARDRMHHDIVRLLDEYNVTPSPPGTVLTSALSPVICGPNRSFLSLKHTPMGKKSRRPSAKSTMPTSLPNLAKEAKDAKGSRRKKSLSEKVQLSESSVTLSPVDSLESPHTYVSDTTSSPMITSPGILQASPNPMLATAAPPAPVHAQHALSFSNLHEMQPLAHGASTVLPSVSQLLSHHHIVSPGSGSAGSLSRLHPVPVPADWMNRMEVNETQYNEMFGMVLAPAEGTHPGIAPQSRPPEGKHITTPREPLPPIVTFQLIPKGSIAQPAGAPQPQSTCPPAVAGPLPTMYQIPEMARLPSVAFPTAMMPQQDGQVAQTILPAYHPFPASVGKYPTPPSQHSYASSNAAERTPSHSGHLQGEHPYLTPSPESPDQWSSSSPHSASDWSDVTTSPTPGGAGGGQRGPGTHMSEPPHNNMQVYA

Row | SMILES | composite z-score [1] | composite z-score [2] | composite z-score [3] | composite z-score [4] | composite z-score [5] | composite z-score [6] | composite z-score [7] | z-score [8] | composite z-score [9] | composite z-score [10]
1 | CC(C)N1C(=O)c2ccccc2[C@](C)(C(=O)NCCCN(C)C)[C@@H]1c1ccc(CO)cc1 | 0.261 | 1.04 | -0.154 | -0.231 | -0.595 | 0.724 | 1.07 | 1.47 (inactive) | -0.128 | -0.0672
2 | C=CCC(OC(C)=O)[C@@H]1[C@@H](N(Cc2cc3ccccc3o2)C(=O)c2cccc3ccccc23)c2cc(OCCCO)ccc2N1C(=O)Cc1ccc2ccccc2c1 (stereo not given in full) | -0.0977 | 0.0901 | -0.0383 | 0.0537 | -0.127 | 0.144 | 0.195 | -2.3 (inactive) | 0.309 | 0.0749
3 | COc1cc(NN2C(C(O)c3ccccc3)C=CC3C(=O)N(c4ccccc4)C(=O)C32)cc(OC)c1OC (stereo not given) | -0.0824 | 0.215 | 0.135 | 1.13 | 1.56 | 1.87 | 1.38 | 0.556 (inactive) | 1.08 | -0.194
4 | CCCCN1CC=CC23O[C@@H]4C=CCCOC(=O)C4[C@H]2C(=O)N(CCCO)[C@@H]3C1=O (stereo not given in full) | -0.0115 | -0.265 | -0.147 | -0.609 | -1.08 | -0.931 | -0.053 | 0.211 (inactive) | -0.277 | -0.191
5 | [N-]=[N+]=NCc1ccccc1C[C@]1(C(N)=O)N=C(c2ccc(OCCCO)cc2)O[C@H]1c1ccccc1N=[N+]=[N-] | 0.567 | -0.186 | -0.0085 | 0.665 | 0.997 | 1.3 | 1.12 | -1.4 (inactive) | 0.93 | 0.151
6 | O=c1cccc(-c2cccc3ccccc23)o1 | 0.745 | -0.378 | -0.0316 | -0.413 | -0.0766 | -0.159 | 0.75 | 3.63 (inactive) | 0.0143 | 0.0053
7 | Oc1ccc2cc[n+](Cc3cccc(OC(F)(F)F)c3)cc2c1 | -0.446 | 1.77 | -0.0841 | -0.0974 | 0.0892 | -0.322 | 0.921 | 0.498 (inactive) | 0.191 | 0.0749
8 | C=CCC(OC(C)=O)[C@@H]1[C@@H](N(Cc2ccc(-c3cccc(C(F)(F)F)c3)o2)C(=O)c2ccc(C)cc2)c2cc(OCCCO)ccc2N1C(=O)c1ccc2ccccc2n1 (stereo not given in full) | 0.172 | 0.0875 | -0.036 | 0.515 | 0.126 | 0.147 | 0.118 | -0.352 (inactive) | 0.361 | 0.0373
9 | CN(C)CCCCCCNC(=O)[C@@H]1C[C@@H]2C(=O)N[C@@H](Cc3ccccc3)C(=O)N2[C@@H]1c1cccc(OCCO)c1 | 0.0797 | 1.42 | -0.0605 | 0.215 | 0.0438 | 1.42 | 1.33 | 3.59 (inactive) | 0.258 | 0.241
10 | COc1ccc([Si](C)(C)[C@@H]2[C@@H](CCO)O[C@]3(C(=O)N(Cc4ccccc4)c4ccc(N(C=O)c5ccccc5)cc43)[C@H]2C)cc1 | -0.106 | 0.255 | -0.133 | 0.465 | 0.154 | 0.359 | 0.979 | -2.04 (inactive) | -0.176 | -0.236
11 | CCOC(=O)C1=CC[C@@H](c2ccccc2)N(S(=O)(=O)c2ccc(C)cc2)[C@H]1c1ccc(C#N)cc1 | -0.0221 | 0.381 | 0.054 | 0.359 | 1.43 | 1 | 1.01 | -1.59 (inactive) | 0.832 | -0.161
12 | COc1ccc([Si](C)(C)[C@@H]2[C@@H](CCO)O[C@]3(C(=O)N(Cc4cccc(N(C=O)c5ccccc5)c4)c4ccccc43)[C@H]2C)cc1 | 0.318 | 0.526 | -0.0784 | -0.126 | 0.199 | 0.835 | 0.787 | -0.198 (inactive) | 0.316 | 0.0524
13 | O=C1O[C@H](c2ccccc2)[C@H](c2ccccc2)N2[C@H]1[C@@H](C(=O)Nc1nc3ccccc3s1)[C@]1(C(=O)Nc3ccc(C#CC4=CCCCC4)cc31)[C@H]2c1ccc(OCCO)cc1 | -0.576 | 0.188 | -0.0148 | 0.556 | 0.6 | 0.734 | 1.11 | 3.08 (inactive) | 1.21 | 0.0834
14 | [N-]=[N+]=Nc1ccccc1C[C@]1(C(=O)N2CCCCC2)N=C(c2ccc(OCCCO)cc2)O[C@H]1c1ccccc1N=[N+]=[N-] | 0.368 | -0.155 | 0.14 | 0.771 | 1.53 | 1.71 | 1.01 | -1.68 (inactive) | 0.991 | -0.305
15 | C=C(/C(=C/C[C@@H](OC(=O)c1ccncc1)c1ccc(CO)o1)c1cc(C(=O)OC)ccc1OC)C(C)C | -0.441 | 1.46 | -0.0226 | 0.901 | 0.974 | 1.15 | 0.954 | -1.13 (inactive) | 0.377 | 0.0373
16 | C=C(C)[C@@H]1CC=C(C(O)C2C=CC3C(=O)N(Cc4ccccc4)C(=O)C3N2n2cnnc2)CC1 (stereo not given in full) | 0.29 | 0.271 | -0.0877 | -0.215 | -0.274 | 0.485 | 0.703 | 0.225 (inactive) | 0.325 | 0.208
17 | OCCCc1cc[n+](Cc2cccc(OC(F)(F)F)c2)cc1 | 0.451 | 0.451 | -0.085 | -0.389 | 0.272 | 0.564 | 1.47 | 1.7 (inactive) | 0.676 | -0.125
18 | O=C(CS)NCCCCCNC(=O)[C@H]1C[C@H]2C(=O)N[C@@H](Cc3ccccc3)C(=O)N2[C@H]1c1cccc(OCCO)c1 | 0.0238 | 1.31 | -0.0195 | 1.16 | 0.617 | 0.244 | 1.33 | -0.676 (inactive) | 0.551 | -0.156
19 | COc1ccc(CCNC(=O)[C@@]2(C)c3ccccc3C(=O)N(Cc3ccccc3)[C@H]2c2ccc(CO)cc2)cc1 | -0.277 | 1.25 | 0.0626 | 0.299 | 1.24 | 1.67 | 1.44 | -3.66 (inactive) | 0.851 | 0.0286
20 | COCCn1c(C(=O)N(C)C)cc2c1C[C@H]1CN(C(=O)c3ccccc3)[C@@](Cc3ccc(F)cc3)(C(=O)OC)[C@@H]21 | 0.0407 | -0.0248 | 0.203 | 0.651 | 1.56 | 1.11 | 0.998 | 0.592 (inactive) | 0.576 | -0.0347
21 | COc1ccc(C(O)C2C=CC3C(=O)N(c4ccccc4)C(=O)C3N2Nc2ccccc2)c2ccccc12 (stereo not given) | 0.782 | -0.141 | -0.0201 | 0.354 | 0.945 | 0.724 | 1.04 | -0.0953 (inactive) | 0.563 | -0.163
22 | CCCNC(=O)[C@@]1(C)c2ccccc2C(=O)N(Cc2cc(F)cc(C(F)(F)F)c2)[C@H]1c1ccc(CO)cc1 | 0.343 | 1.04 | -0.0901 | -0.104 | -0.639 | 0.27 | 0.146 | -0.92 (inactive) | -0.282 | -0.181
23 | C=CCC(OC(C)=O)[C@@H]1[C@@H](N(Cc2cc3ccccc3o2)C(=O)c2cccc3ccccc23)c2cc(OCCCO)ccc2N1C(=O)Cc1ccc(OC)cc1 (stereo not given in full) | -0.295 | -0.52 | -0.0128 | 0.0939 | 0.0751 | 0.758 | 0.111 | -0.709 (inactive) | -0.0464 | -0.109
24 | O=C1C[C@@](C(=O)O)(c2ccc([N+](=O)[O-])cc2)[C@@H](c2ccc(CO)cc2I)N1C1CCCCC1 | 0.0508 | 0.0298 | -0.0256 | 0.798 | 1.11 | 1.39 | 0.94 | -1.26 (inactive) | 0.797 | 0.12
25 | COc1cc(CO)cc(I)c1O[C@H]1C=C(C(=O)NCCO)C[C@@H](N(CCc2cccc(F)c2)C(=O)CCC2CCCC2)[C@@H]1O | 0.0822 | 0.825 | 0.195 | 0.146 | 0.0011 | 1.27 | 1.29 | -4.64 (inactive) | 0.336 | 0.219
26 | CC(=O)n1cc(C(O)C2C=CC3C(=O)N(c4ccccc4)C(=O)C3N2Nc2ccc(C#N)cc2)c2ccccc21 (stereo not given) | -0.0594 | -0.234 | 0.106 | 0.794 | 1.5 | 1.8 | 1.29 | 0.471 (inactive) | 0.296 | 0.0373
27 | C=C(CCCC)C(=O)CC[C@H](OC(=O)c1ccccc1-c1ccccc1C(=O)O)c1ccc(CO)o1 | -0.619 | 0.779 | -0.0206 | 1.16 | 0.455 | 0.606 | 1.25 | -0.225 (inactive) | 0.367 | -0.0994
